Pol kappa inh: DNA polymerase kappa (human) inhibition | Potency, µM (highest dose often 107 µM), without a hit: top-dose activity, negative = inhibition, usual class: inhibitors | AID 588579 | purified Pol kappa, fluorescent DNA synthesis assay, 10 min | Q9UBT6 | 0.53% of 400,000 active; also: % is scaled to controls: 0 for no effect and ±100 for the full control effect
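Pol kappa 10 nM + cpd, 15 min RT; start w/ substrate 50 nM final; fluorescence kinetic read, 0 and 10 min. Neg ctrl: buffer, no enzyme.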
Pol beta inh: blocks human DNA polymerase beta activity. 1.3% of 340,000 active. P06746. Pol beta primer extension/strand displacement, fluorescence kinetic. Potency, µM (titrated, usually from 114 µM), for the others: at the top dose activity change, negative = inhibition, most hits filed as inhibitors. AID 485314; also: % is scaled to controls: 0 for no effect and ±100 for the full control effect
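Preincubation: enzyme (10 nM) with compound, 15 min, RT. Reaction: substrate added to 50 nM final. Reads: 0 and 10 min. Analysis: normalized, Hill fit.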
POLH inh: DNA polymerase eta (human) inhibition; Potency, µM (top dose mostly 114 µM), for inactives: at the highest dose activity change, negative = inhibition, usual class: inhibitors; 1.2% of 390,000 active; AID 588591; recombinant Pol eta, fluorescent DNA replication assay; also: % is scaled to controls: 0 for no effect and ±100 for the full control effect
Target sequence (Q9Y253 whole entry, looked up): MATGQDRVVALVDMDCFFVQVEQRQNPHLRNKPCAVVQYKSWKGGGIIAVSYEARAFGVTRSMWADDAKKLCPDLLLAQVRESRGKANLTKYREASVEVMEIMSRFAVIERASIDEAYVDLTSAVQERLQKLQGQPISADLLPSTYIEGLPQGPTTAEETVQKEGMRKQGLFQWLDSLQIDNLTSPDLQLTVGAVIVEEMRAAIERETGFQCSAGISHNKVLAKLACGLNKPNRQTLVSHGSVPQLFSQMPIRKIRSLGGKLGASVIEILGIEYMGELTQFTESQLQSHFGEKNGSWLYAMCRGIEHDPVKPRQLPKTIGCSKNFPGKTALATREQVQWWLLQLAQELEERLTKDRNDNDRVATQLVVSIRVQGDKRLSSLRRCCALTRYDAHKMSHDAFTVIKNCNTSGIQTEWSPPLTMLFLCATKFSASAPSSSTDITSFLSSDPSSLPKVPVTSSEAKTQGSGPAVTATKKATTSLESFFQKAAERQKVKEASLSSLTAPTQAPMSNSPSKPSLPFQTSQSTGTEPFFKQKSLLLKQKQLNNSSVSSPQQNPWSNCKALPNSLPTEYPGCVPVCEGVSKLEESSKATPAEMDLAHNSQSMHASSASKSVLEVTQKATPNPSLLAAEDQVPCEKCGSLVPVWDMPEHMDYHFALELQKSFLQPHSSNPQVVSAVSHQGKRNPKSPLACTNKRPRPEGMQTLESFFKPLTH
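Fluorescent replication assay: 50 nM final substrate added after a 15 min room-temperature compound preincubation with 10 nM enzyme. Signal taken at 0 min and again at 10 min.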
FEN1 inhibitor: inhibitors of human flap endonuclease 1 | 0.35% of 390,000 active | AID 588795 | Potency, µM (highest dose often 114 µM), inactives show at the highest dose activity change, negative = inhibition, most hits filed as inhibitors | Recombinant FEN1 flap cleavage, fluorescence, 15 min | P39748; also: % is scaled to controls: 0 for no effect and ±100 for the full control effect; nearly all actives have a fitted effect of over 65% in size
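Nuclease activity of 10 nM FEN1 was measured after 15 min of room-temperature exposure to titrated compounds, by adding 50 nM flap substrate and reading plates at 0 and 15 min.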
POLI inh: DNA polymerase iota (human) inhibition | Q9UNA4 | Pol iota fluorescent replication assay, 10 min | Potency, µM (top dose mostly 115 µM), inactives show top-dose activity, negative = inhibition, hits mostly inhibitors | 1% of 390,000 active | AID 588590
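Pol iota at 10 nM preincubated 15 min with compounds at room temperature; reaction started with fluorescent substrate, 50 nM final. Fluorescence read kinetically at 0 and 10 min; buffer-only wells as negative control.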
WRN helicase inh: blocks human WRN helicase; 0.46% of 360,000 active; AID 651768; Potency, µM (titrated, usually from 114 µM), without a hit: top-dose activity change, negative = inhibition, actives largely listed as inhibitors; WRN helicase unwinding, fluorescent forked duplex, kinetic; also: % is scaled to controls: 0 for no effect and ±100 for the full control effect; nearly all actives have a fitted effect of over 55% in size
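Fluorescence dequenching readout, ex 525 nm/em 598 nm, kinetic mode: forked duplex DNA (100 nM final) with adjacent fluorophore and quencher unwound by WRN (20 nM final) with 2 mM ATP. Compound preincubation 15 min, room temperature.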
* marks the source's active call; other numbers are inactive results; ? = inconclusive; . = not tested or not shown; ! = not active in a repeat; [ ] = another dose, or the depositor's remark. Compounds with a hit are over-represented: about 2.4% of the library has one in this group of screens. Calls follow the shape of the dose curve; as a rule, active = well fitted curve in the direction sought with a large enough effect; inconclusive = small, poorly fitted or top-dose-only effect, or another doubt; inactive = no such curve, though single readings can be large; an effect the other way counts as inactive or inconclusive. Potency is read from the fitted curve at half-maximal effect.

SMILES | Pol kappa inh | Pol beta inh | POLH inh | FEN1 inhibitor | POLI inh | WRN helicase inh
Cc1ccc(-n2c(O)c(/C=N/c3ncn[nH]3)c3ccccc3c2=O)cc1 | -6.4% | 12.6µM* | -21.4% | 0.1% | 0.5% | ?
O=C(COc1ccccc1-c1ccccc1)NCc1ccco1 | -15.6% | 6.5% | -13.0% | -13.8% | 67.2% | -4.0%
CCOCCSc1nc2c(c(=O)[nH]c(=O)n2C)n1CCCc1ccccc1 | -21.8% | 26.1% | 6.1% | 0.1% | 6.5% | 4.0%
COc1ccc2[nH]c3nc(SCC(=O)Nc4ccc5c(c4)OCO5)nnc3c2c1 | -2.6% | 22.4µM* | ? | 3.9% | ? | -17.3%
O=C(OC(C(=O)c1c[nH]c2ccccc12)c1ccccc1)c1cnccn1 (centres undefined) | 0.8% | 3.5% | 1.0% | 0.6% | 1.6% | -0.6%
COc1cccc(-c2cc(NC=O)c3ncc(-c4cc(OC)c(OC)c(OC)c4)n3c2)c1 | . | . | . | . | . | -26.3%
CCOC(=O)c1c(C)oc2nc(C)nc(NCCCN3CCN(c4ccccc4)CC3)c12 | 7.0% | 0.1% | -12.0% | 0.2% | -17.7% | .
CCOC(=O)C1CCN(S(=O)(=O)c2ccc3c(c2)CCCN3C(C)=O)CC1 | -5.1% | -0.1% | -4.0% | 13.6% | -0.7% | 12.7%
C=C(C(=O)O)c1ccc2ccccc2c1 | ? | . | . | -17.9% | 79.4µM* | .
Cc1occc1C(=O)NCc1ccc2c(c1)OCO2 | -21.9% | 0.8% | ? | -6.2% | 8.9% | 7.5%
Cn1c(=NCC(O)COc2ccccc2)sc2ccccc21 (centres undefined) | 9.0% | 14.6% | -19.0% | 8.5% | 7.9% | 2.6%
Cc1ccc2nc(-c3ccc(NC(=O)CSc4nccc(=O)[nH]4)cc3)sc2c1 | -12.0% | 35.5µM* | -17.4% | ? | 95.1% | ?
CN1CCN(c2ncnc3scc(-c4ccccc4Cl)c23)CC1 | 0.0% | 27.7% | -13.3% | -3.5% | 24.1% | -0.7%
O=[N+]([O-])c1cc(C(F)(F)F)cc([N+](=O)[O-])c1Sc1n[nH]c(C(F)(F)F)n1 | 3.2% | 25.9% | -15.0% | 8.8% | 25.1µM* | ?
CC(C)C(c1nnnn1C1CCCC1)N1c2ccccc2CC1C (centres undefined) | 0.0% | -18.6% | -11.5% | -12.1% | 4.8% | -14.6%
COc1ccc(NC(=O)COc2ccc(/C=C/c3cccc[n+]3C)cc2OC)cc1 | ? | 11.2µM* | -14.4% | 11.3% | 44.7µM* | -1.3%[11.6 µM]
CCN(c1cc(C)cc(C)c1)S(=O)(=O)c1nnc(NC(=O)c2cccs2)s1 | -16.4% | -27.6% | 89.1µM* | -7.8% | 24.9% | .
N=c1c(C(=O)NCc2ccc(F)cc2)cc2c(=O)n3ccccc3nc2n1Cc1ccco1 | ? | ? | 39.8µM* | -1.4% | 17.8µM* | -21.9%
COc1ccc(/C=N/NC(=O)c2ccc(NC(C)=O)cc2)cc1COc1ccc(F)cc1F | -55.0% | 35.5µM* | ? | ? | 35.5µM* | -8.9%[11.6 µM]
N#C/C(=C\c1ccc(O)c(O)c1)C(=O)NCCc1ccccc1 | ? | -1.7%[57.1 µM] | 8.91µM* | ? | ? | 7.1%
O=C(Nc1ccccc1F)C1CCCN(S(=O)(=O)c2ccc(-n3cnnn3)cc2)C1 (centres undefined) | 4.8% | 4.8% | -6.7% | -4.3% | 52.6% | 13.5%
CCSc1nnc(NC(=O)C2Cc3ccccc3CN2C(=O)c2ccco2)s1 (centres undefined) | ? | 22.4µM* | 28.2µM* | -10.8% | ? | ?
Cc1ccc(C2Nc3ccc4ccccc4c3C3=C2C(=O)CC(C)(C)C3)o1 (centres undefined) | -10.6% | -14.8% | -11.6% | -16.4% | 25.3% | -7.2%
CCOc1ccc(C2=Nn3c(nnc3-c3ccccc3OC)SC2)cc1 | -4.7% | -0.5% | 1.6% | -12.6% | 20.3% | -12.1%
Cc1cn([C@H]2C[C@H](O)[C@@H](CNCc3cnc(N4CCOCC4)nc3)O2)c(=O)[nH]c1=O | . | . | -1.6% | . | . | -6.6%
SMILES | Pol kappa inh | Pol beta inh | POLH inh | FEN1 inhibitor | POLI inh | WRN helicase inh
CSC1=C(C#N)C(c2ccccc2Cl)C(C(=O)c2cccs2)C(O)(C(F)(F)F)N1 (centres undefined) | -8.3% | 15.2% | -9.5% | -10.6% | 4.0% | -17.6%[57.1 µM]
Cc1csc(N2CCN(c3cc4nc(-c5ccncc5)[nH]c4cc3Cl)CC2)n1 | -23.8% | 35.5µM* | 8.3% | 0.6% | ? | -9.4%
CN(C)c1ccc(CN(CC2CCCO2)C(=O)c2cc3ccccc3o2)cc1 (centres undefined) | -7.2% | . | -5.7% | -14.9% | 15.2% | -1.5%
CO/N=C(\C(=O)N[C@@H]1C(=O)N2C(C(=O)O)=C(CSc3nc(=O)c(O)nn3C)CSC12)c1csc(N)n1 (some centres undefined) | ? | 14.1µM* | 11.2µM* | . | 25.1µM* | .
COc1ccc(C(=O)CSc2nnc(CN3CCCCC3)n2-c2ccc(Cl)cc2)cc1OC | -9.4% | 5.4% | -21.7% | 2.6% | -14.6% | -1.2%
Cc1ccc(NC(=O)[C@@]2(CC(=O)O)CC(/C=C/c3ccccc3)=NO2)c(C)c1 | -5.4% | -10.1% | -6.8% | -13.6% | 18.9% | 5.3%
COc1ccccc1CNC(=O)C1CCN(S(=O)(=O)c2ccc3nc4c(c(C(=O)O)c3c2)CCCC4)CC1 | -26.3% | -23.8% | ? | -9.7% | 79.4µM* | -18.0%[11.6 µM]
c1ccc(-c2noc(-c3ccc4ccccc4c3)n2)nc1 | -13.1% | 22.2% | 5.7% | -3.1% | 12.4% | -1.8%
CCCCn1c(N)c(N(CC(C)C)C(=O)c2oc3ccc(Br)cc3c2C)c(=O)[nH]c1=O | -9.5% | . | 79.4µM* | 0.5% | ? | 4.2%[11.6 µM]
O=C(CSc1ncc(-c2ccccc2)nn1)NCc1ccco1 | -4.9% | 28.2µM* | -24.2% | 0.9% | ? | -8.4%[11.6 µM]
COc1ccc(C(=O)Oc2ccc(C3NC(=O)c4c(sc5c4CCN(C)C5)N3)cc2OC)cc1 (centres undefined) | -11.0% | 9.6% | -22.9% | -5.5% | 63.5% | .
O=C(NN=C1CCCCCC1)c1cc2ccccc2cc1O | -7.1% | 0.6% | -21.6% | -9.6% | 33.9% | 0.7%
O=C(CSc1ncn[nH]1)N1N=C2/C(=C/c3ccccc3)CCCC2C1c1ccccc1 (centres undefined) | -8.3%[60.1 µM] | -25.9%[57.1 µM] | -16.0% | -19.0% | 14.0% | -7.1%
O=C(COC(=O)/C=C/c1ccc(Br)o1)NC1CCCCC1 | 79.4µM* | . | ? | -16.4% | 22.4µM* | -28.7%
COc1cccc(NC(=O)Cn2c(=O)n(-c3ccccc3)c(=O)c3sccc32)c1 | -11.2% | 0.5% | -2.4% | 17.6% | -10.3% | 1.3%
COc1ccc(/C=N/NC(=O)c2ccco2)cc1COc1ccc(F)cc1 | -22.0% | ? | 6.7% | -31.3% | 79.4µM* | -33.7%
Cc1nn(CC(=O)c2ccc(Cl)s2)c(C)c1[N+](=O)[O-] | 2.8% | -7.1% | -3.3% | -1.4% | 6.4% | -8.7%
COc1cccc(NC(=O)CN2C(=O)CSc3ccc(S(=O)(=O)N4CCC(C)CC4)cc32)c1 | -0.2% | 21.1% | -28.5% | -8.7% | -10.9% | 3.6%

Screening data (PubChem)
